In the supplement of paper PMC10849652:
Of roughly 8,800 targets only a part is listed; those with a hit were picked by preference. About 0.5% of all pairs of compound and target were hits. A number with no mark means an inactive call.

Key:
Assay in all cases: log2 fold change, soluble protein after heating vs DMSO (PISA); higher = thermal stabilisation; K562 lysate, 10 uM; active = over 0.2 and 3.5 SD of the protein, either way, in both replicates (recomputed)
erlotinib = compound: C#Cc1cccc(Nc2ncnc3cc(OCCOC)c(OCCOC)cc23)c1 [erlotinib]
Outline: (§1)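 K562 pellets were dounce-homogenised in PBS pH 7.4 containing 1 mM MgCl2, and the crude extract, at 1 mg/mL protein, was exposed to 10 μM compound for 30 min. Aliquots were heated for 3 min across 48°C-58°C, pooled, brought to 0.5% NP-40 at 4°C and spun at 21,000xg for 90 min, with the supernatant taken as soluble protein. TMTpro 16plex LC-MS/MS with equalised channel sums quantified that protein. Values are log-two fold changes in thermal stability relative to solvent controls, taken from duplicates.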

[1] = compound: C/C(=N\NC(=O)C1=CC(=CC=C1)S(=O)(=O)N2CCOCC2)/C3=C(C=CC(=C3)Cl)O
Outline: as §1

[2] = compound: C1=CC(=CC=C1C2=NC3=C(N2)C=C(C=C3)C(=O)N)OC4=CC=C(C=C4)Cl
Outline: as §1

[3] = compound: C1=CC2=C(C=CC(=C2)/C=C\3/C(=O)NC(=NCC4=CC=CS4)S3)N=C1
Outline: as §1

[4] = compound: C1=CC2=NC=CN=C2C=C1/C=C/3\C(=O)NC(=O)S3
Outline: as §1

[5] = compound: C1=CC=C(C=C1)C2=NC(=C(N2)C3=CC=NC=C3)C4=CC(=C(C=C4)Cl)O
Outline: as §1

[6] = compound: C1=CC=C2C(=C1)C3=NNC4=CC=CC(=C43)C2=O
Outline: as §1

[7] = compound: C1CCN(C1)C(=O)NC2=CC=CC(=C2)NC3=NC=C(C(=N3)NCCC4=CN=CN4)Br
Outline: as §1

[8] = compound: C1CN(CCC1(CC2=CC=C(C=C2)Cl)N)C3=NC=NC4=C3C=CN4
Outline: as §1

IRAK-1-4 Inhibitor I = compound: C1COCCN1CCN2C3=CC=CC=C3N=C2NC(=O)C4=CC(=CC=C4)[N+](=O)[O-] [IRAK-1-4 Inhibitor I]
Outline: as §1

ibrutinib = compound: C=CC(=O)N1CCC[C@@H](n2nc(-c3ccc(Oc4ccccc4)cc3)c3c(N)ncnc32)C1 [ibrutinib]
Outline: as §1

[9] = compound: CC(=O)c1cnc2ccc(-c3cc(Cl)c(O)c(Cl)c3)nc2c1N[C@H]1CC[C@H](CN(C)C)CC1
Outline: as §1

ralimetinib = compound: CC(C)(C)Cn1c(N)nc2ccc(-c3[nH]c(C(C)(C)C)nc3-c3ccc(F)cc3)nc21 [ralimetinib]
Outline: as §1

[10] = compound: CC(C)(O)CC(=O)NCCn1ccc2ncnc(Nc3ccc(Oc4cccc(C(F)(F)F)c4)c(Cl)c3)c21
Outline: as §1

[11] = compound: CC(C)C1=C2N=C(C=C(N2N=C1)NCC3=CC=CC=C3)NCCCCCCN
Outline: as §1

[12] = compound: CC1=C(C(CC(=O)N1)C2=CC=C(C=C2)C(F)(F)F)C(=O)NC3=C(C=C4C(=C3)C=NN4)F
Outline: as §1

[13] = compound: CC1=C(C2=C(C=C1)C(=O)C3=CC=CC=C3N2CCCN)C
Outline: as §1

[14] = compound: CC1=C(C=C(C=C1)NC(=O)C2=CC(=CC=C2)C(C)(C)C#N)NC3=CC4=C(C=C3)N=CN(C4=O)C
Outline: as §1

[15] = compound: CC1=C(C=C(C=C1)NC(=O)C2=CC(=CC=C2)N(C)C)NC(=O)C3=CC=C(C=C3)O
Outline: as §1

[16] = compound: CC1=CC=C(C=C1)SC2=C3C=C(SC3=CN=C2)C(=O)N
Outline: as §1

UniProt O75521, sequence (O75521 whole entry, looked up): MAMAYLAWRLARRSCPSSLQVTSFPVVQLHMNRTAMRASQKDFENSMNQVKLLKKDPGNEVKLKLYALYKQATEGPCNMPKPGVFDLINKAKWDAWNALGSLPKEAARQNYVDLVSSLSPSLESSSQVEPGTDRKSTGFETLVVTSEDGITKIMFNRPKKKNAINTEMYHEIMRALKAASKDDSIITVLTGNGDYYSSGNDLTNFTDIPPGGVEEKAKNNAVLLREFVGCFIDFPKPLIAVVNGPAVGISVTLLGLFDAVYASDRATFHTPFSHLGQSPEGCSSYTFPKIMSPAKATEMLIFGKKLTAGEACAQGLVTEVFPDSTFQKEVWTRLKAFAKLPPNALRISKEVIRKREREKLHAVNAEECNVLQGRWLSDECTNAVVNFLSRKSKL
UniProt Q92538, sequence (Q92538 whole entry, looked up): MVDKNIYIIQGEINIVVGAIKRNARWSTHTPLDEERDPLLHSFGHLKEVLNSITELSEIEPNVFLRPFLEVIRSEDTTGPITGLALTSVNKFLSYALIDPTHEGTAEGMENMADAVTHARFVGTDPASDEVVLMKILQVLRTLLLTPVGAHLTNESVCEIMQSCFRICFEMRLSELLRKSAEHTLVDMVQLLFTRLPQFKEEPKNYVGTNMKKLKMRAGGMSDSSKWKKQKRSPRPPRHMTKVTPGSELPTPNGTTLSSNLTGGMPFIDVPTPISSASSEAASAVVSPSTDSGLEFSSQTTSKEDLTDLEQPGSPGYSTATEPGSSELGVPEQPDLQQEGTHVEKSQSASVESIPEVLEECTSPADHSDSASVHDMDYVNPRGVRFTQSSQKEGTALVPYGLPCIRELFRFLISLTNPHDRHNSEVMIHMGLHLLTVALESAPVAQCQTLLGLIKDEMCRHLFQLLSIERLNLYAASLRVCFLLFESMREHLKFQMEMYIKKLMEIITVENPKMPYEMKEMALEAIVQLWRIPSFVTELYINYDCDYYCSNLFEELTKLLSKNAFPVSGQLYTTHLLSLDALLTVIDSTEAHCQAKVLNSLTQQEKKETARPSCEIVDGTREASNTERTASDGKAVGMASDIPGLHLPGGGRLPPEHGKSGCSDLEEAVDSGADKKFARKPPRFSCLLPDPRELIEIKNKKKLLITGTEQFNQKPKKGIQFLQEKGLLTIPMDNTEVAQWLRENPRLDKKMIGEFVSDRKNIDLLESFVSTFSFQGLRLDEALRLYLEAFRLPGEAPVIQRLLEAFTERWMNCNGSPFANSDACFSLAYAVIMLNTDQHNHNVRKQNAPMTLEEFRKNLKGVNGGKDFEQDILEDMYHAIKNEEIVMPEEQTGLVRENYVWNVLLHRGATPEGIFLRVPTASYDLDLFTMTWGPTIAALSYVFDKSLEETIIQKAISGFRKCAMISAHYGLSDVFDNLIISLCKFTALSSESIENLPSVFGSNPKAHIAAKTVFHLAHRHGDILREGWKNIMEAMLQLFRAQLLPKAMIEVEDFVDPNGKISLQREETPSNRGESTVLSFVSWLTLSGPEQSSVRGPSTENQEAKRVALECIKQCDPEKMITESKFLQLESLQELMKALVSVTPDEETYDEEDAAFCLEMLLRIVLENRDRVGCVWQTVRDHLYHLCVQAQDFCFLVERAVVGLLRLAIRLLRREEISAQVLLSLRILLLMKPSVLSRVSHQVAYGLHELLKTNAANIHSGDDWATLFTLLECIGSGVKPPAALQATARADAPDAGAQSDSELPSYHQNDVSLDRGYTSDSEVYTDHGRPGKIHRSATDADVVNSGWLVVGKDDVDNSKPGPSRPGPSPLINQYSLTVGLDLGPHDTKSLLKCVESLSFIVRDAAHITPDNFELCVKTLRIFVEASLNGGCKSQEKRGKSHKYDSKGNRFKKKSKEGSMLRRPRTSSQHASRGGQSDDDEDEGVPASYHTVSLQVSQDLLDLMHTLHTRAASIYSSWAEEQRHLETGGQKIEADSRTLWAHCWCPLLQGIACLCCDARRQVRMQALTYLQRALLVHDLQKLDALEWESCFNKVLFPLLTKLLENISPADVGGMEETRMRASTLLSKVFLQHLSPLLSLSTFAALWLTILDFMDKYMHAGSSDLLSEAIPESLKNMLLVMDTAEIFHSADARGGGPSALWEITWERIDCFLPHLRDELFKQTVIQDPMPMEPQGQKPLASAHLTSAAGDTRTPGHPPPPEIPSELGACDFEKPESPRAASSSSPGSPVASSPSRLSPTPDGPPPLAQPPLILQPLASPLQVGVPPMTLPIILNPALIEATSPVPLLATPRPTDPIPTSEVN
UniProt Q9BQI3, sequence (Q9BQI3 whole entry, looked up): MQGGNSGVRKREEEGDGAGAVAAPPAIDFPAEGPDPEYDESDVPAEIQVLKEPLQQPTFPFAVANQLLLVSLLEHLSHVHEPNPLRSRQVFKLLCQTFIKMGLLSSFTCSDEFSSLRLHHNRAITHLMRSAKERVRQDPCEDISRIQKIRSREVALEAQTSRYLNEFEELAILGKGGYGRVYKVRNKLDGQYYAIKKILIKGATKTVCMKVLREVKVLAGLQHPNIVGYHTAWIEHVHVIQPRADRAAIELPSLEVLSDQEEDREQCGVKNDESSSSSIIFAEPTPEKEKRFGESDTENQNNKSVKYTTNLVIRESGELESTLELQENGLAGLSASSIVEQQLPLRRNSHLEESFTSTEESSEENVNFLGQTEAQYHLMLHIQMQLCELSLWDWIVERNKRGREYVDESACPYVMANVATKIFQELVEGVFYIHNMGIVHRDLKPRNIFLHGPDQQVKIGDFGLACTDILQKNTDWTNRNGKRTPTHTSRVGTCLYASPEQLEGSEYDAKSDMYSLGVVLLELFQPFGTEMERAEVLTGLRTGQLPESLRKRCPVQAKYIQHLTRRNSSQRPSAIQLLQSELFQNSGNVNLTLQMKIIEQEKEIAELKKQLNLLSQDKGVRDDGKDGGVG
UniProt Q8TB52, sequence (Q8TB52 whole entry, looked up): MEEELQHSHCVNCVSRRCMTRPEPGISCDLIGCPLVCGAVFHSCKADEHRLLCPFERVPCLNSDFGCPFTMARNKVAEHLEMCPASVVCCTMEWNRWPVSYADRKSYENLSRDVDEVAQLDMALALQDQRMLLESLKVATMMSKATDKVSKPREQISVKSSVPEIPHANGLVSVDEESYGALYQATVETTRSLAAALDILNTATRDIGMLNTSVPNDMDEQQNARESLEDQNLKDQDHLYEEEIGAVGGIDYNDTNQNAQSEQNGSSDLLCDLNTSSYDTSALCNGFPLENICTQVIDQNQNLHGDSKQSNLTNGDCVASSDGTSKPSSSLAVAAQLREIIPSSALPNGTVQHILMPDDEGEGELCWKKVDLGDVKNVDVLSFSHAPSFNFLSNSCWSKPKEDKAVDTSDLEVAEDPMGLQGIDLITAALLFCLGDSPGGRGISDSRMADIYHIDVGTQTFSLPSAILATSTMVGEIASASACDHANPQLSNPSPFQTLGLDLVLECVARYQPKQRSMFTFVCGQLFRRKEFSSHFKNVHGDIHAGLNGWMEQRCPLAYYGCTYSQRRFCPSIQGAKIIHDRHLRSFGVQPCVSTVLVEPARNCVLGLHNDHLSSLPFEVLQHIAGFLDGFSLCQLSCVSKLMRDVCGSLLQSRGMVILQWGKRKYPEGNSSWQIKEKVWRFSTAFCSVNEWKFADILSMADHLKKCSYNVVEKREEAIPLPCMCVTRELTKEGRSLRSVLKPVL
UniProt Q92947, sequence (Q92947 whole entry, looked up): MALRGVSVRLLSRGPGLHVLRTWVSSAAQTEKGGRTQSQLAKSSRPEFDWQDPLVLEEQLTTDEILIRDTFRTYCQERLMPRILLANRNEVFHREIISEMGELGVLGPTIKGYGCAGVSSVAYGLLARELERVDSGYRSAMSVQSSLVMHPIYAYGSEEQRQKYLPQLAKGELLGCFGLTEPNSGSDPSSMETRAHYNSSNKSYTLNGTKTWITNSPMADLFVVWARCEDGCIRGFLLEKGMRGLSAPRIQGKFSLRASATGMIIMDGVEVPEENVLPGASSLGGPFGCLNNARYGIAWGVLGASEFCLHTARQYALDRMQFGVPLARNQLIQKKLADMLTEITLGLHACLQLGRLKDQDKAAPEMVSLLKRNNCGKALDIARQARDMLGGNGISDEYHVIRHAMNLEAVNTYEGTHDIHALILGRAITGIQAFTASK
UniProt Q8N6R0, sequence (Q8N6R0 whole entry, looked up): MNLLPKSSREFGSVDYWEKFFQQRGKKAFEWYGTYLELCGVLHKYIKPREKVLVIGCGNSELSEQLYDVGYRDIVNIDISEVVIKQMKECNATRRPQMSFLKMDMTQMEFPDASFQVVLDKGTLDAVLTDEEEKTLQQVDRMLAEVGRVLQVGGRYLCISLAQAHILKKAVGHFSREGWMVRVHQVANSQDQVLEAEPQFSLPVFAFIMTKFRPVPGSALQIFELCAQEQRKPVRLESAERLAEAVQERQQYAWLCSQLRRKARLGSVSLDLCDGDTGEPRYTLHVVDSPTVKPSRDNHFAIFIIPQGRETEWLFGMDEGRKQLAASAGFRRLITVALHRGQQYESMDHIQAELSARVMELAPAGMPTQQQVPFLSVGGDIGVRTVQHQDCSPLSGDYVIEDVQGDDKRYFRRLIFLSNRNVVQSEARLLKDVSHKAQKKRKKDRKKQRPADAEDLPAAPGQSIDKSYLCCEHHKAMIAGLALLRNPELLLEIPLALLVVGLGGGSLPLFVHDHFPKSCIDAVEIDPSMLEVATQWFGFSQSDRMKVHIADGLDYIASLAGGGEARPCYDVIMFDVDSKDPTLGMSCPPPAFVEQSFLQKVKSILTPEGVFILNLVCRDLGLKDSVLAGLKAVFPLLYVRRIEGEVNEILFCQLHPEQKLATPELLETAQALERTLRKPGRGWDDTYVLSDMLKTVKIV
UniProt Q15125, sequence (Q15125 whole entry, looked up): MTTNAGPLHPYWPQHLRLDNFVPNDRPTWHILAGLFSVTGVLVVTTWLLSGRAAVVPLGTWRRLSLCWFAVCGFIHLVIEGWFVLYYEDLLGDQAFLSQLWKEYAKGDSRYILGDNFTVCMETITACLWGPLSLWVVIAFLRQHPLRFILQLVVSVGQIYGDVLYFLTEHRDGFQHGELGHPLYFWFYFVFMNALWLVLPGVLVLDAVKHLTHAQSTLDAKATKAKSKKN

| Target | log2 fold change (erlotinib) | log2 fold change [1] | log2 fold change [2] | log2 fold change [3] | log2 fold change [4] | log2 fold change [5] | log2 fold change [6] | log2 fold change [7] | log2 fold change [8] | log2 fold change (IRAK-1-4 Inhibitor I) | log2 fold change (ibrutinib) | log2 fold change [9] | log2 fold change (ralimetinib) | log2 fold change [10] | log2 fold change [11] | log2 fold change [12] | log2 fold change [13] | log2 fold change [14] | log2 fold change [15] | log2 fold change [16] |
| --- | --- | --- | --- | --- | --- | --- | --- | --- | --- | --- | --- | --- | --- | --- | --- | --- | --- | --- | --- | --- |
| FBXO30 (UniProt Q8TB52) | 0.006 | -0.064 | -0.031 | 0.014 | -0.038 | -0.008 | 0.042 | -0.014 | -0.007 | -0.018 | 0.022 | -0.007 | 0.057 | 0.046 | -0.009 | -0.003 | 0.013 | 0.016 | 0.006 | 0.016 |
| ECI2 (UniProt O75521) | 0.032 | 0.01 | 0.024 | -0.011 | 0.022 | -0.019 | -0.111 | -0.03 | 0.045 | 0.054 | 0.01 | -0.027 | -0.033 | -0.049 | -0.015 | -0.013 | -0.008 | 0.013 | 0.007 | 0 |
| GCDH (UniProt Q92947) | -0.038 | 0.1 | -0.023 | 0.051 | 0.089 | -0.027 | 0.009 | 0 | 0 | 0.011 | -0.046 | 0.028 | -0.04 | 0.014 | -0.051 | 0.069 | -0.019 | 0.086 | -0.017 | -0.03 |
| EEF1AKNMT (UniProt Q8N6R0) | 0.048 | 0.029 | -0.02 | -0.039 | 0.005 | 0 | -0.065 | 0.011 | 0.053 | -0.015 | -0.016 | 0.017 | 0.096 | 0.023 | 0.017 | -0.003 | -0.024 | 0.002 | -0.021 | 0.002 |
| FYN (UniProt P06241) | -0.028 | 0.02 | 0.025 | 0.028 | -0.062 | 0.058 | 0.092 | 0.132 | -0.018 | -0.145 | 0.79 (active) | 0.046 | 0.09 | -0.13 | 0.003 |  | -0.042 | -0.069 | 0.052 | 0.021 |
| EIF2AK1 (UniProt Q9BQI3) | -0.016 | 0.087 | 0.017 | -0.02 | 0.029 | -0.027 | -0.016 | -0.02 | -0.006 | -0.01 | 0.007 | -0.151 | 0.028 | 0.034 | -0.017 | -0.001 | -0.007 | 0.044 | 0.018 | -0.072 |
| GBF1 (UniProt Q92538) | 0.044 | 0.043 | -0.036 | -0.009 | 0.002 | -0.008 | -0.012 | -0.007 | 0.023 | 0.058 | 0.007 | -0.001 | 0.051 | -0.03 | -0.011 | -0.003 | -0.011 | -0.015 | 0.017 | 0.012 |
| EBP (UniProt Q15125) | 0.055 | 0.015 | -0.073 | -0.068 | 0.01 | -0.03 | -0.128 | 0.008 | 0.047 | 0.086 | -0.023 | 0.002 | 0.004 | -0.022 | 0.02 | 0.01 | -0.025 | -0.016 | -0.152 | 0.005 |
